Abeta yeast res – compounds reversing amyloid beta toxicity in yeast. yeast expressing A-beta42, growth rescue, OD600, 48 h; response scale: 0% DMSO, 100% iron-clioquinol control. Potency, µM (highest dose often 46.1 µM), hits mostly activators. 410,000 compounds, 0.063% hits. AID 1347071; also: nearly all actives have a fitted effect of over 55% in size
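Yeast growth medium received pinned compounds, then yeast cells expressing toxic A-beta were added; plates incubated at 30 C for 48 hr. Growth read as absorbance at 600 nm, normalized to DMSO and equimolar FeCl3 plus clioquinol controls.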
TDP-43 yeast inh – inhibitors of TDP-43 toxicity in yeast; TDP-43 expressing yeast growth rescue, BacTiter-Glo, 24 h; Potency, µM (doses to about 46.1 µM), for inactives: at the top dose growth rescue (activation), actives largely listed as activators; 410,000 compounds, 1.8% hits; also: % of control where 0% means no effect; nearly all actives have a fitted effect of over 50% in size
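Galactose-induced TDP-43 yeast, OD600=0.02, compound pinned; 24 hr, 30 deg C; BacTiter-Glo luminescence for growth. Inhibitors of TDP-43 toxicity read as activators.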
FUS suppressor – rescues growth of FUS-expressing yeast; Potency, µM (highest dose often 76.6 µM), usual class: activators; S. cerevisiae FUS-expressing, growth rescue, OD600, 24 h; 390,000 compounds, 0.24% hits;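 also: plate controls were DMSO vehicle for no effect and reference control for full effect; nearly all actives have a fitted effect of over 55% in size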
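Restored growth of FUS-toxic S. cerevisiae, read as 600 nm absorbance after 24 h at 30C in galactose medium (starting OD 0.005). Controls CP55940 and DMSO.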
aSyn rescue – inhibitors of alpha-synuclein toxicity in yeast; Potency, µM (series often up to 46.1 µM), without a hit: top-dose growth rescue (activation), most hits filed as activators; AID 652106; Yeast expressing alpha-synuclein, growth rescue, BacTiter-Glo, 24 h; 370,000 compounds, 0.14% hits; also: % of control where 0% means no effect; nearly all actives have a fitted effect of over 65% in size
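Galactose-induced alpha-syn yeast (OD600=0.02, raffinose-pregrown) + pinned cpd, 24 hr, 30 deg C; growth by BacTiter-Glo luminescence. Growth restoration scores as activation.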
* = called active by the depositor; i = inactive; ? = inconclusive; . = no result shown; [ ] = remark or other dose. In the library only some 2.1% were active in any assay of this set; here they are far more common. Calls follow the shape of the dose curve; as a rule, active = well fitted curve in the direction sought with a large enough effect; inconclusive = small, poorly fitted or top-dose-only effect, or another doubt; inactive = no such curve, though single readings can be large; an effect the other way counts as inactive or inconclusive. Potency is read from the fitted curve at half-maximal effect.

SMILES	Abeta yeast res	TDP-43 yeast inh	FUS suppressor	aSyn rescue
COc1ccc2c(c1)CCCN2C(=O)C1CCCN(S(=O)(=O)c2cccc3cccnc23)C1 (stereo unspecified)	.	.	i	.
Cc1ccc2c(c1C)NC(=O)CC2c1ccc(Cl)cc1Cl (stereo unspecified)	i	35.5µM*	i	.
O=C(NCCC1=CCCCC1)C1CCN(S(=O)(=O)c2ccccc2[N+](=O)[O-])CC1	.	.	i	.
CCCc1nc(SC)ncc1C(=O)N1CCN(c2ccc(Cl)cc2)CC1	i	35.5µM*	i	.
COc1cc2nc(NC3CCN(Cc4ccccc4)CC3)nc(N3CCCN(C)CC3)c2cc1OC	.	.	.	1.8%
CCc1cccc(C)c1NC(=O)C(CC)Sc1nncn2c1cc1occc12 (stereo unspecified)	i	14.1µM*	i	.
COc1cccc(NC(=O)CC2C(=O)OCCN2Cc2ccccc2)c1 (stereo unspecified)	i	?	i	.
COC(=O)c1ccccc1NC(=O)CCS(=O)(=O)c1nc(-c2ccc3c(c2)OCO3)cc(C(F)(F)F)n1	i	0.0%	i	.
Oc1ccc(C23CC4CC(CC(C4)C2)C3)cc1O	?	6.31µM*	i	2.82µM*
C/C(=N\Nc1nc(C(C)(C)C)cs1)c1ccccc1	i	22.4µM*	i	-25.6%
CC(Oc1cccnc1[N+](=O)[O-])C(=O)Nc1ccc(F)cc1 (stereo unspecified)	i	?	i	0.4%
C#CCNC(=O)C[C@H]1C(=O)N(Cc2ccc(OC)cc2)C2=CCCC[C@@]21C(=O)OCC	.	.	i	.
COc1ccccc1C1CCN(C(=O)c2cccs2)CC1	i	12.6µM*	i	-2.7%
Cc1cccc(NC(=O)c2nc[nH]c2C(=O)N[C@@H](Cc2ccccc2)C(=O)OC(C)(C)C)c1	i	3.0%	?	26.3%
CCc1ccc(CN(C)C(=O)c2cc(COc3cc(C)c(Cl)c(C)c3)on2)nc1	i	20µM*	?	?
Cc1nn(-c2ccccc2)c(C)c1/C=N\N1CCN(Cc2ccccc2Cl)CC1	.	.	i	.
Cc1ccc(OCc2nc3ccccc3n2C(C(=O)Nc2c(C)cccc2C)C2CC2)cc1 (stereo unspecified)	i	-16.8%	8.91µM*	-0.8%
CCNc1nc(NCC)n2c(SC(C(=O)Nc3cc(C)ccc3C)c3ccccc3)nnc2n1 (stereo unspecified)	i	-7.9%	31.6µM*	-4.3%
Cc1ccc(-n2ncc3c(Nc4cccc(C(F)(F)F)c4)ncnc32)cc1C	i	?	i	.
CC1(Cc2ccc(F)c(Cl)c2)C(=O)Nc2c(Cl)cccc21 (stereo unspecified)	i	22.4µM*	i	3.55µM*
O=C(CN1C(=O)CCSc2ccccc21)Nc1ccc(Cl)c(Cl)c1	.	.	i	.
Cc1csc(NC(=O)CSc2nc3ccccc3s2)n1	i	25.1µM*	i	11.9%
O=C(Nc1nc2ncccn2c1-c1ccc(F)cc1)c1ccccc1	.	.	i	.
COc1cc(C(=O)NC2CCCCN(Cc3ccc(Cl)cc3)C2=O)cc(OC)c1OC (stereo unspecified)	.	.	i	.
O=C(CSc1ccccc1)Nc1ccc(N2CCN(c3ccccc3)CC2)c(F)c1	i	10.5%	i	-0.1%
SMILES	Abeta yeast res	TDP-43 yeast inh	FUS suppressor	aSyn rescue
COc1cc(OC)c(OC)cc1/C=C/c1nccc2ccccc12	.	.	.	-16.9%
O=C(Nc1cc(C(F)(F)F)ccc1-n1cncn1)c1ccc([N+](=O)[O-])o1	i	14.1µM*	i	-7.7%
CC(=O)c1sc(Nc2ccc3c(c2)OCO3)nc1C	i	12.6µM*	i	29.6%
CCCCCOc1ccc(/C=N/NC(=O)CSc2nnc(-c3ccc(OC)cc3)n2-c2ccc(C)cc2)cc1	.	.	i	.
COc1ccc(OCC(O)CNc2ccc(Br)cc2)cc1 (stereo unspecified)	i	11.2µM*	i	21.5%
Cc1ccc(NC2=C(N3CCCCC3)C(=O)c3ccccc3C2=O)cc1	i	23.2%	i	?
COc1ccccc1N1CCN(C(=O)c2ccc3[nH]c(C)c(C)c3c2)CC1	.	19.4%	?	14.6%
Cc1cccc(N2CCN(C(=O)c3ccc4[nH]c(C)c(C)c4c3)CC2)c1C	i	10.4%	i	11.5%
Oc1ccc(N=Cc2ccc(OCc3ccccc3)cc2)cc1	i	25.1µM*	i	1.6%
O=C(CCc1nc(-c2ccccc2F)no1)NCCc1ccc(F)cc1	.	.	i	.
Cc1nc2ccc(C(=O)OC(C)C(=O)c3c(C)[nH]c4ccccc34)cc2nc1C (stereo unspecified)	.	.	.	-7.8%
Cc1cc(OCc2cc(C(=O)N(C)Cc3nonc3C)no2)cc(C)c1Cl	14.1µM*	?	i	16.6%
CCO[C@H]1OC(C(=O)NCc2ccccc2)=C[C@@H](c2ccc(C(F)(F)F)cc2)[C@@H]1CCCO	i	3.5%	?	?
O=C(NC(=S)NCCc1ccccc1)c1ccccc1F	i	11.2µM*	i	-9.8%
Cc1cc(Br)ccc1NC(=S)NCCc1ccccc1	11.2µM*	?	i	8.3%
Cc1cc(NS(=O)(=O)c2ccc(CC(C)C)cc2)no1	i	17.8µM*	i	1.9%
CCOC(=O)[C@]12CCC=C1N(CCC1=CCCCC1)C(=O)[C@H](CC(=O)NCc1ccccc1)C2	i	0.0%	i	8.3%
CN(Cc1ccccc1)C(=O)c1oc(=O)c2ccccc2c1-c1ccccc1	i	14.1µM*	.	4.7%
CCOc1ccc(C2=C(C(=O)CC)Sc3nncn3N2C(=O)CC)cc1	i	20µM*	i	.
O=C(NC(=S)Nc1ccc(S(=O)(=O)N2CCCCC2)cc1)c1cccs1	i	-7.3%	.	8.7%
COc1ccc(C2=NN3C(=O)c4c(ccc(OC)c4OC)C3C2)cc1 (stereo unspecified)	i	8.5%	i	0.1%
Cc1onc(-c2ccccc2)c1C(=O)OCCOc1ccc([N+](=O)[O-])cc1[N+](=O)[O-]	i	12.6µM*	i	13.8%
Clc1ccccc1-c1nc(-c2ccccc2)n[nH]1	i	12.6µM*	i	-1.8%
Cc1ccnc2cc(Cl)c(Cl)cc12	.	.	.	3.9%
Cc1onc(-c2ccccc2)c1C(=O)OCC(=O)c1ccccc1	i[9.22 µM]	18.3%	i	6.0%
SMILES	Abeta yeast res	TDP-43 yeast inh	FUS suppressor	aSyn rescue
Cc1ccc2ccc3c(c2n1)NS(=O)(=O)c1ccc(C(F)(F)F)cc1-3	.	.	.	10µM*
Cn1cccc1C(=O)Nc1nc(-c2ccccn2)cs1	?	14.1µM*	?	?
Cc1c(C(=O)Nc2ccc3c(c2)OCCO3)sc2ncnc(N3CCCCC3C)c12 (stereo unspecified)	i	15.8µM*	i	4.8%
O=C(CCCCCN1C(=O)C2C3C=CC(C3)C2C1=O)Nc1cc(F)cc(F)c1 (stereo unspecified)	.	.	i	.
O=C(COc1ccc(Br)cc1Cl)c1ccc[nH]1	i	20µM*	i	12.2%
CCOC(=O)C1=C(C)NC(C)=C(C(=O)OC)[C@H]1c1cccc([N+](=O)[O-])c1	.	.	.	1.0%
CC1CCc2nc(NC(=O)CN3CCN(c4ccc(F)cc4)CC3)sc2C1 (stereo unspecified)	i	15.8µM*	?	-4.9%
CCOC(=O)c1cc2c(=O)n3ccccc3nc2n(Cc2ccco2)c1=NC(=O)c1cccnc1	i	-1.0%	31.6µM*	-0.1%

Bioassay records as filed in PubChem.
